G9a inh: inhibitors of human histone lysine methyltransferase G9a; 350,000 tested, 8.8% active; Q96KQ7; Potency, µM (titrated, usually from 102 µM), for inactives: top-dose activity, negative = inhibition, most hits filed as inhibitors; AID 504332; G9a H3K9 monomethylation, AlphaScreen, 2 h; further: on the % scale 0 is the no-effect control and ±100 the full control effect; nearly all actives have a fitted effect of over 75% in size
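G9a (20 nM) preincubated 15 min RT with compounds, then 500 nM biotinylated H3K9 peptide and 20 uM SAM added; 2 h RT reaction. Monomethyl-H3K9 product detected by AlphaScreen with anti-H3K9me1 antibody, streptavidin donor and anti-rabbit IgG acceptor beads.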
Sfp inh: blocks B. subtilis Sfp PPTase activity; Q9F4F7; Biochemical Sfp PPTase activity, qHTS; Potency, µM, for inactives: largest response in the series, negative = inhibition, actives largely listed as inhibitors; 310,000 tested, 3.5% active;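 further: the enzyme is Sfp with the accession as filed and its product quenches rhodamine fluorescence; 0% = enzyme reaction without inhibitor and -100% = no enzyme wells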
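Compounds were incubated with enzyme (final 15 nM) for 15 min at room temperature before substrate addition started the reaction. Fluorescence at 525 nm excitation, 598 nm emission was recorded immediately and after 30 minutes.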
L3MBTL1 block: inhibitors of human L3MBTL1 | Q9Y468 | AlphaScreen L3MBTL1–H3K9me1 peptide binding | Potency, µM (top dose mostly 57.1 µM), for the others: at the highest dose activity, negative = inhibition, actives largely listed as inhibitors | 230,000 tested, 0.66% active; further: on the % scale 0 is the no-effect control and ±100 the full control effect; nearly all actives have a fitted effect of over 60% in size
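L3MBTL1 50 nM + b-AHA-H3(1-15)K9me1 75 nM, 30 min RT; compound added, 30 min RT; streptavidin donor/Ni-chelate acceptor beads 10 ug/mL each final, 30 min RT dark; AlphaScreen read.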
JMJD2A Tudor inh: blocks the human JMJD2A Tudor domain; O75164; AlphaScreen JMJD2A-Tudor / H3K4me3 peptide binding; Potency, µM (doses to about 114 µM), for the others: top-dose activity change, negative = inhibition, most hits filed as inhibitors; 390,000 tested, 4.4% active; AID 504339; further: on the % scale 0 is the no-effect control and ±100 the full control effect; nearly all actives have a fitted effect of over 50% in size
Target sequence (O75164 whole entry, looked up, the tested form may be a part): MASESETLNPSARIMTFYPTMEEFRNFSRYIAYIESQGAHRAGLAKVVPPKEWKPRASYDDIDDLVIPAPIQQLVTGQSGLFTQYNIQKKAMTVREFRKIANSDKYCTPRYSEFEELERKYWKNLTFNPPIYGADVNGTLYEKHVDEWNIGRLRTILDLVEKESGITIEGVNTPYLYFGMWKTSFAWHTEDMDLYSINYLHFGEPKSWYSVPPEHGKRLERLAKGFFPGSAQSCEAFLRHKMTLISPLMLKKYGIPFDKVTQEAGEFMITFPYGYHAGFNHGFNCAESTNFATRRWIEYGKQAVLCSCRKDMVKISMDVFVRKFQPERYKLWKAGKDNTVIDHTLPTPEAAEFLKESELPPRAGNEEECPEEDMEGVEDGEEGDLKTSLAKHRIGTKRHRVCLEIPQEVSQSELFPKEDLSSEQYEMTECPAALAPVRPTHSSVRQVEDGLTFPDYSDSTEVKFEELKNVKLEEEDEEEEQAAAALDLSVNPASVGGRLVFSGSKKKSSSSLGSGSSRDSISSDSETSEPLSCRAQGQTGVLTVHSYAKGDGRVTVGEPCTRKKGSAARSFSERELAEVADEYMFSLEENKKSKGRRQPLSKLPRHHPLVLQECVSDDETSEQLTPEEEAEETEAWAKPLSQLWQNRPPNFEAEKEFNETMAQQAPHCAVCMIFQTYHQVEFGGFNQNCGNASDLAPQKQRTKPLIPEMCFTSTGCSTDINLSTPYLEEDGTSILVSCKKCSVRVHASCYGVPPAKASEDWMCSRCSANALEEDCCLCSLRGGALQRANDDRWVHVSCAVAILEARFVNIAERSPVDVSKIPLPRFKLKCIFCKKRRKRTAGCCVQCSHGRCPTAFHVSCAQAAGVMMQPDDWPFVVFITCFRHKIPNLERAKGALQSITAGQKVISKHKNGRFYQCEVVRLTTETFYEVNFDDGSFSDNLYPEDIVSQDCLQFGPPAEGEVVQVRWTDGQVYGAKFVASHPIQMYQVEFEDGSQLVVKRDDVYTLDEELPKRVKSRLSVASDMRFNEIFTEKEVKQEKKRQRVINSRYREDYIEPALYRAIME
BAZ2B block: inhibitors of human BAZ2B bromodomain | AlphaScreen BAZ2B-H3K14Ac peptide displacement | Potency, µM (top dose mostly 114 µM), without a hit: at the highest dose activity change, negative = inhibition, most hits filed as inhibitors | 360,000 tested, 4.4% active; further: on the % scale 0 is the no-effect control and ±100 the full control effect; nearly all actives have a fitted effect of over 60% in size
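In this displacement format the biotinylated H3(5-23) peptide acetylated at Lys14 serves as ligand at 50 nM, with BAZ2B at 50 nM in PBS pH 7.4 containing 0.01% Tween-20. Donor and acceptor beads are 10 ug/mL final.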
HP1b chromo inh: inhibitors of HP1-beta chromodomain binding to methylated histone tails | Potency, µM (titrated, usually from 114 µM), without a hit: at the top dose activity change, negative = inhibition, hits mostly inhibitors | AlphaScreen HP1-beta / biotin-H3K9me3 peptide binding | 390,000 tested, 0.56% active | AID 540317; further: nearly all actives have a fitted effect of over 70% in size
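HP1-beta protein (50 nM final) preincubated 30 min at room temperature with biotinylated H3(1-18)K9me3 peptide (50 nM) in PBS pH 7.4, 0.01% Tween-20, then compound added for 30 min. AlphaScreen streptavidin donor/nickel chelate acceptor beads (10 ug/mL final), 30 min dark, luminescence read.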
Active calls of the source: *; [ ] = dose if it differs, or a comment. An excerpt weighted towards active compounds, which were near 12% of everything screened. The call rests on the fitted dose curve; in most records, active means well fitted curve in the direction sought with a large enough effect; inconclusive means small, poorly fitted or top-dose-only effect, or another doubt; inactive means no such curve, though single readings can be large; an effect the other way counts as inactive or inconclusive. Potency means the concentration at half of the fitted maximal effect.

What do the screens show for `Cc1ccc(NC(=O)Cn2cc(C(=O)C3CCCCC3)c3ccccc32)cc1`?
G9a inh: -7.3%[59 µM]; JMJD2A Tudor inh: -13.1%; BAZ2B block: -20.5%; HP1b chromo inh: 26.1%

Results for O=C(CSc1cn(CC(=O)N2CCCCC2)c2ccccc12)NCC1CCCO1 (configuration not stated) ?
G9a inh: -37.3%; Sfp inh: 13.9%; L3MBTL1 block: inconclusive; JMJD2A Tudor inh: 50.1µM*; BAZ2B block: -16.3%; HP1b chromo inh: -22.2%

How did CCOc1ccc2nc(NC(=O)c3cnc(C)cn3)sc2c1 do in these assays?
G9a inh: 44.7µM*; Sfp inh: -24.6%; JMJD2A Tudor inh: -18.1%; BAZ2B block: -0.8%; HP1b chromo inh: 34.9%

How did CCCCCC(=O)c1cc(CC(C(=O)OC)C(=O)OC)cc2cc(OC)c(OC)cc12 do in these assays?
Sfp inh: -5.6%

How did Cc1nc2ccc(S(=O)(=O)Nc3cccc(-c4nc5cccnc5s4)c3C)cc2s1 do in these assays?
G9a inh: 50.1µM*; Sfp inh: -4.1%; L3MBTL1 block: -0.6%; JMJD2A Tudor inh: -30.6%; BAZ2B block: -34.4%; HP1b chromo inh: -2.1%

Results for CCOC(=O)c1ccc(NC(=O)CN2C(=O)NC3(CCC(C)CC3)C2=O)cc1 (configuration not stated) ?
G9a inh: 3.3%; Sfp inh: 19.5%; L3MBTL1 block: -0.5%; JMJD2A Tudor inh: -16.9%[57.1 µM]; BAZ2B block: -14.8%; HP1b chromo inh: 16.0%

Results for Cn1cccc1C(=O)OCc1cc(Cl)cc2c1OCOC2 ?
G9a inh: inconclusive; Sfp inh: 70.8µM*; L3MBTL1 block: -4.8%; JMJD2A Tudor inh: inconclusive; BAZ2B block: -33.6%; HP1b chromo inh: -5.7%

How did Cc1cc(C)c(OCCCCN2CCNCC2)c(C)c1 do in these assays?
G9a inh: inconclusive; Sfp inh: 11.9%; L3MBTL1 block: 9.3%; JMJD2A Tudor inh: -8.1%; BAZ2B block: inconclusive; HP1b chromo inh: 18.5%

What do the screens show for `CN(N)C(=S)Nc1ccc(Cl)cc1`?
G9a inh: 15.8µM*; Sfp inh: -9.6%; L3MBTL1 block: 6.6%; JMJD2A Tudor inh: 0.7%; BAZ2B block: -30.6%; HP1b chromo inh: 36.5%

What do the screens show for `COc1cc(Br)c(-c2sc(Nc3ccccc3)n[n+]2-c2ccc(F)cc2)cc1OC`?
G9a inh: inconclusive; Sfp inh: -21.4%; L3MBTL1 block: -8.2%; JMJD2A Tudor inh: 79.4µM*; BAZ2B block: inconclusive; HP1b chromo inh: -5.4%

Results for COc1ccc(NC(=S)NC(NC(=O)c2cccc(C)c2)C(Cl)(Cl)Cl)c([N+](=O)[O-])c1 (configuration not stated) ?
G9a inh: inconclusive; Sfp inh: inconclusive; L3MBTL1 block: -20.7%; JMJD2A Tudor inh: -13.7%[11.4 µM]; BAZ2B block: inconclusive; HP1b chromo inh: -37.9%

What do the screens show for `CCOC(=O)C(Cc1ccnc2ccccc12)=NO`?
JMJD2A Tudor inh: -18.6%; HP1b chromo inh: 6.9%[57 µM]

Results for O=C(CSC(=S)N1CCOCC1)c1cc2ccccc2oc1=O ?
G9a inh: 70.8µM*; Sfp inh: -3.6%; JMJD2A Tudor inh: -29.9%; BAZ2B block: -23.7%; HP1b chromo inh: -3.4%

How did C=CCCn1c(Cl)c(C#N)sc1=O do in these assays?
Sfp inh: -21.2%; JMJD2A Tudor inh: -18.6%; HP1b chromo inh: 31.2%
